Test results taken from article PMC4336329 (PLoS ONE, 2015).
The campaign covered roughly 310,000 compounds. About 14,000 (4.5%) showed an effect of 50% or more. The effect is printed as a negative number. For the sample, strong results were picked, then their nearest neighbours and some compounds at random.
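Also: peak tail current of the secondary pulse compared with the same well before compound.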

These compounds were tested against human ether-à-go-go-related gene (hERG) potassium channel (human, UniProt Q12809) (assay: primary screen, population patch clamp on CHO cells stably expressing hERG; higher = less effect of the substance).
Sequence of human ether-à-go-go-related gene (hERG) potassium channel (Q12809 whole entry, looked up): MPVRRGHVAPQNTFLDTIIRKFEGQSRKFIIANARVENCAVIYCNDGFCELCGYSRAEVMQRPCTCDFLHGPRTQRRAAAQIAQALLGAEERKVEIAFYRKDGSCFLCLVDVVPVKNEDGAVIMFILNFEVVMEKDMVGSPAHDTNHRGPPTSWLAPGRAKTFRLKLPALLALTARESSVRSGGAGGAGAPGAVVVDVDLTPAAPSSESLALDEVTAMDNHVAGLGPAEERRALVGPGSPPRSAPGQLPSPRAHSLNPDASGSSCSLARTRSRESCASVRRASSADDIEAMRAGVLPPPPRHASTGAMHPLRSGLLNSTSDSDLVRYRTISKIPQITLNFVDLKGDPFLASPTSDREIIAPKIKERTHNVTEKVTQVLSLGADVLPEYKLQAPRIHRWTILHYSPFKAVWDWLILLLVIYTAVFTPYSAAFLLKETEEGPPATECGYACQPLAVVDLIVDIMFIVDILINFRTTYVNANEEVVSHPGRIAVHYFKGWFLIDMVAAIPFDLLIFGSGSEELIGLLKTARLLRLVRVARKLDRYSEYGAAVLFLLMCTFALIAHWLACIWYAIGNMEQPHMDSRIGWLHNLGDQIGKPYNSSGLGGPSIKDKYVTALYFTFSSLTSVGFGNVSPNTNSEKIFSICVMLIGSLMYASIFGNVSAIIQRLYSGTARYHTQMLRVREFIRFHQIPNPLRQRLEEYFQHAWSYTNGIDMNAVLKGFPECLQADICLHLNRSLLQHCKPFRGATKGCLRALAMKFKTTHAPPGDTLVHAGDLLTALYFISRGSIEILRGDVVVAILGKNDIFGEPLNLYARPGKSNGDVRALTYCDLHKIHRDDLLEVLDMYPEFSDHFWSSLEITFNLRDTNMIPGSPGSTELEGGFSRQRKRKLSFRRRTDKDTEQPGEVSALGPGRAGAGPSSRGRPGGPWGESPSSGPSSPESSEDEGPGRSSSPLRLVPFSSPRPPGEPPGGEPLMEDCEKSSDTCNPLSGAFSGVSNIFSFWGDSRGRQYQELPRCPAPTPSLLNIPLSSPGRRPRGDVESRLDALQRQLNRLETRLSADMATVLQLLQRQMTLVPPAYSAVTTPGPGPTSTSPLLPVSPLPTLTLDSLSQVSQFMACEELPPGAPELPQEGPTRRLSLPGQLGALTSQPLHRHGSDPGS
O=C(/C=C/c1ccccc1)N1CCN(c2ccccn2)CC1 was tested, and the “hERG current change (%, negative = inhibition) at 10uM” value was -42.8%. In the case of CCOc1cc(C=C2C(=O)NC(=O)NC2=O)ccc1OCC(=O)N1CCOCC1, the “hERG current change (%, negative = inhibition) at 10uM” value is reported as 7.28%. With Cn1cc(-c2nnnn2-c2ccc(Cl)cc2)c(C(F)(F)F)n1 the “hERG current change (%, negative = inhibition) at 10uM” value was -4.49%. In the case of COc1cc(NC(=O)C/C(C)=N/NC(=O)c2cccc(O)c2)c(OC)cc1Cl, the “hERG current change (%, negative = inhibition) at 10uM” value is reported as -8.16%. CC(C)(C)OC(=O)N1CCC(CC2CC(c3ccccc3)=NO2)(C(=O)NCc2ccccc2)CC1 (centres unmarked) was tested, and the “hERG current change (%, negative = inhibition) at 10uM” value was -18.3%. With COc1ccc(Nc2nc(-c3sc(N)nc3C)cs2)cc1 the “hERG current change (%, negative = inhibition) at 10uM” value was 8.32%. With CC(C)n1cnc2c(N(C)c3ccccc3)nc(N(CCN(C)C)Cc3ccccc3)nc21 the “hERG current change (%, negative = inhibition) at 10uM” value was -73.1%. In the case of CCOc1ccc(Nc2nc(N)nc(CSC(=S)N3CCN(c4ccccc4)CC3)n2)cc1, the “hERG current change (%, negative = inhibition) at 10uM” value is reported as 17.2%. COc1ccccc1NC(=O)/C(=C\c1cccnc1)NC(=O)c1ccc(C)cc1 was tested, and the “hERG current change (%, negative = inhibition) at 10uM” value was -71.9%. In the case of O=C(CC1C(=O)NCCN1C(=O)c1ccc([N+](=O)[O-])cc1)Nc1ccc(F)cc1 (centres unmarked), the “hERG current change (%, negative = inhibition) at 10uM” value is reported as -21.8%. With O=C(N/N=C/c1cc(Br)c(O)c(Br)c1O)c1ccc2c(c1)OCCO2 the “hERG current change (%, negative = inhibition) at 10uM” value was -26.9%. For C=CCc1cccc2cc(C(=O)N3CCN(c4ccccn4)CC3)c(=O)oc12, the “hERG current change (%, negative = inhibition) at 10uM” value was -38.9%. For O=C(Cc1ccccc1)N/N=C/c1ccc(OCC(=O)Nc2ccccc2)cc1, the “hERG current change (%, negative = inhibition) at 10uM” value was -14.2%. C[C@@H](NC(=O)[C@@H]1Cc2ccccc2CN1)C(=O)Nc1ccc2c(c1)OCCO2 was tested, and the “hERG current change (%, negative = inhibition) at 10uM” value was 3.19%. In the case of CCOCc1cc(CN2CCC(CCC(=O)NC3CC3)CC2)ccc1OC, the “hERG current change (%, negative = inhibition) at 10uM” value is reported as -62.1%. In the case of Cc1ccc2c(c1)S/C(=C\c1cccc[n+]1C)N2CCO.[I-], the “hERG current change (%, negative = inhibition) at 10uM” value is reported as -0.805%. For O=C(CSc1nnnn1C1CCCCC1)NNC(=O)c1ccco1, the “hERG current change (%, negative = inhibition) at 10uM” value was 11.3%. For O=C(N/C(=C\c1ccc(Br)cc1)C(=O)N1CCOCC1)c1ccccc1Cl, the “hERG current change (%, negative = inhibition) at 10uM” value was -2.31%. In the case of CC(C)N1C(=O)CCC1C(=O)NC1CCCC1 (centres unmarked), the “hERG current change (%, negative = inhibition) at 10uM” value is reported as -3.05%. With COc1ccc(C)cc1NC(=O)C1CCCN(S(=O)(=O)c2ccc(-n3cnnn3)cc2)C1 (centres unmarked) the “hERG current change (%, negative = inhibition) at 10uM” value was -69.8%. With COc1ccc(NC(=O)CN(C)C(=O)CCC2CCCC2)cc1 the “hERG current change (%, negative = inhibition) at 10uM” value was 5.49%. Cc1cc(C)c2nc(N3CCC(C(=O)N4CCN(c5ncccn5)CC4)CC3)sc2c1 was tested, and the “hERG current change (%, negative = inhibition) at 10uM” value was -0.141%. For CC(C)(C)OC(=O)N1CCN(c2ccc([N+](=O)[O-])cc2)CC1, the “hERG current change (%, negative = inhibition) at 10uM” value was -73.3%. For CCn1c(SCc2cccc(F)c2)nnc1-c1ccncc1, the “hERG current change (%, negative = inhibition) at 10uM” value was -8.82%. In the case of CCCN1C(=O)/C(=c2\sc3nc(=O)c(Cc4ccc(C)cc4)nn3c2=O)c2ccccc21, the “hERG current change (%, negative = inhibition) at 10uM” value is reported as 21.2%. For CCN(CC)CCN(C(=O)c1ccc(C(=O)c2ccccc2)cc1)c1nc2cc3c(cc2s1)OCO3.Cl, the “hERG current change (%, negative = inhibition) at 10uM” value was -43.8%. For CCOC(=O)C1(CCOc2ccccc2)CCN(Cc2cc(OC)ccc2OC)CC1, the “hERG current change (%, negative = inhibition) at 10uM” value was -73.2%. COC(=O)c1cc(OC)c(OC)cc1NCC(=O)Nc1cccc(C(F)(F)F)c1 was tested, and the “hERG current change (%, negative = inhibition) at 10uM” value was 13.8%. For N=c1c(C(=O)NCC2CCCO2)cc2c(=O)n3ccccc3nc2n1Cc1ccco1 (centres unmarked), the “hERG current change (%, negative = inhibition) at 10uM” value was -78.7%.
